Screening results from PubChem.
Many of the other results were omitted from the sample, so hits are more common in it than they were.
Pf Dd2 growth = Plasmodium falciparum Dd2 growth inhibition; P. falciparum Dd2 growth, SYBR Green, 72 h; Potency, µM (titrated, usually from 28.9 µM), without a hit: at the top dose activity, negative = inhibition, actives largely listed as inhibitors; 4.3% of 120,000 active; AID 1347417; active = well fitted inhibition curve with a large enough effect;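 also: plate controls were DMSO vehicle for no effect and reference drug for full effect; nearly all actives have a fitted effect of over 65% in size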
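Infected erythrocytes (Dd2, 0.3% parasitemia, 2.5% hematocrit final) are added to compound in RPMI-1640/Albumax II medium, grown 72 h at 37C in low oxygen, then lysed with saponin/Triton-X containing SYBR Green and read by fluorescence.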
* hit, by the source's call; [ ] = dose if it differs, or a comment. Potency is read from the fitted curve at half-maximal effect.

How did COc1ccc(CN2C(=O)[C@@H]3C[C@@H](CN3Cc3ccccc3)Oc3ccccc32)cc1 do in these assays?
Pf Dd2 growth: -50.9%[44.1 µM]

How did COc1cccc(C2CCN(Cc3cn(-c4ccccc4)nn3)C2)c1OC (stereo not drawn) do in these assays?
Pf Dd2 growth: 12.6µM*

Results for O=C(Nc1cccc(F)c1)C1=NO[C@@H]2CN(c3ccccn3)C[C@H]12 ?
Pf Dd2 growth: -22.6%[44.1 µM]

Results for COc1ccc(NC(=O)N2CCC3(CC2)SCC(=O)N3Cc2ccco2)c(OC)c1 ?
Pf Dd2 growth: inactive

How did COc1cccc(CNCC2(COc3ccccc3)C[C@@H](O)[C@@H](O)C2)c1 (stereo partly drawn) do in these assays?
Pf Dd2 growth: 3.98µM*

Results for O=C(CCc1nc2ccccc2s1)N1CCC(N2CC3CC(C2)[C@H]2CCCC(=O)N2C3)CC1 (stereo partly drawn) ?
Pf Dd2 growth: -25.7%

How did CCc1cnc(N)nc1N1CCC(N2CCOCC2)CC1 do in these assays?
Pf Dd2 growth: -16.5%

What do the screens show for `Cc1ccc(C)c(OCC(=O)c2ccc3c(c2)N(C(C)C(=O)N2CCCC2)C(=O)CO3)c1` (stereo not drawn)?
Pf Dd2 growth: inactive

What do the screens show for `Fc1ccc(CNC[C@H]2Cn3c(-c4ccc(F)cc4)cnc3CO2)cc1`?
Pf Dd2 growth: -15.2%[44.1 µM]

Results for O=C(Nc1nccs1)C1CC(=O)N(c2n[nH]c3ccccc23)C1 (stereo not drawn) ?
Pf Dd2 growth: -11.3%

How did Cc1ccc(S(=O)(=O)c2cn(CC(=O)Nc3cccc(Cl)c3)c3ccccc3c2=O)cc1 do in these assays?
Pf Dd2 growth: inactive

Results for C[C@@H]1CN(c2nc(-c3ccccc3)no2)CC[C@@]1(O)C1CCC1 ?
Pf Dd2 growth: -13.1%

How did CCc1nc2ccc(C(=O)NCc3ccc(N(C)C)cc3)cc2nc1CC do in these assays?
Pf Dd2 growth: 3.55µM*

Results for O=C(C1CCCC1)N1CCCC(n2cc(-c3nc(-c4ccccc4)no3)nn2)C1 (stereo not drawn) ?
Pf Dd2 growth: -92.7%

What do the screens show for `CCN1C(=O)C2(CCN(S(=O)(=O)c3ccc(Cl)cc3C)CC2)c2ccccc21`?
Pf Dd2 growth: 1µM*

How did CCOC(=O)c1c(NC(=O)CS(=O)(=O)c2ccc(C)cc2)sc2c1CCC(C)C2 (stereo not drawn) do in these assays?
Pf Dd2 growth: 42.1%

How did Cc1nn(C)c(C)c1CNC(=O)C1CCc2sc(C(=O)N3CCOCC3)cc2C1 (stereo not drawn) do in these assays?
Pf Dd2 growth: 17.6%

Results for CC(C)CC(=O)N1C[C@@H]2CCCN3CCC[C@@H]([C@H]23)[C@H]1CCCC(=O)NCC1CC1 ?
Pf Dd2 growth: -25.9%

What do the screens show for `COCc1cc(C)nc2c1C(=O)NC(c1ccc(Br)cc1)N2Cc1ccccc1` (stereo not drawn)?
Pf Dd2 growth: 10µM*

Results for COc1cccc(C2CNC(=O)c3nc(-c4ccc(C(=O)N(C)C)o4)[nH]c3C2)c1 (stereo not drawn) ?
Pf Dd2 growth: inactive

How did Cc1c(F)cccc1NC(=O)C1CCN(C(=O)c2ncn3c2COC(c2ccc(F)cc2)C3)CC1 (stereo not drawn) do in these assays?
Pf Dd2 growth: inactive

What do the screens show for `CC(C)(C)CC(=O)Nc1nc2c(s1)C[C@@H]1[C@](C)(CO)[C@H](O)CC[C@@]1(C)[C@@H]2CC(=O)O`?
Pf Dd2 growth: -21.5%[44.1 µM]

Results for Cc1ccccc1-c1nc(-c2c(C)noc2C)cc2cc(CN(C)C)oc12 ?
Pf Dd2 growth: -9.4%[44.1 µM]

Results for CCn1c(-c2ccccc2)nn(CC(=O)NCc2ccc3nonc3c2)c1=O ?
Pf Dd2 growth: 0.8%

What do the screens show for `COc1ccc(-c2cn3c(n2)sc2cc(C(=O)N4CCCCC4)ccc23)cc1`?
Pf Dd2 growth: inactive

Results for COc1cccc(N2C(=O)N(Cc3ccc(C#N)cc3)c3ccccc3S2(=O)=O)c1 ?
Pf Dd2 growth: -16.3%

What do the screens show for `Cc1nn(-c2ccc(C(C)C)cc2)c(C)c1[C@@H]1C=C[C@@H](NC(=O)NCc2ccccc2)C1`?
Pf Dd2 growth: -29.8%[44.1 µM]

Results for COc1cc(NC(=O)c2nn(C)c3c2CS(=O)(=O)c2ccccc2-3)cc(OC)c1 ?
Pf Dd2 growth: -20.6%

Results for COc1cc(CN2CCC(CO)(CN3CCCC3)CC2)ccc1F ?
Pf Dd2 growth: 7.94µM*

Results for CCOc1ccccc1C(=O)N[C@@H]1CN(Cc2ccncc2)C[C@H]1CN(C)C ?
Pf Dd2 growth: 5.01µM*

What do the screens show for `CN(C(=O)C1CCN(c2ncnc3c2nc2n3CCCCC2)CC1)c1ccccc1F`?
Pf Dd2 growth: -19.5%

Results for COc1cccc(N2C(=O)NC(=NC3CCCCC3)C23CCCN(Cc2ccc(N(C)C)cc2)C3)c1 (stereo not drawn) ?
Pf Dd2 growth: 11.2µM*

How did Cn1cccc1C(=O)N1CCC(N2C[C@H](O)C[C@H]2C(=O)NCc2cccnc2)CC1 do in these assays?
Pf Dd2 growth: 9.7%

Results for COc1cccc(NC(=O)N[C@H](C)c2onc(-c3ccc(F)cc3)c2C(=O)O)c1 ?
Pf Dd2 growth: inactive

How did O[C@H]1[C@H](NCc2ccc(F)cc2)[C@H]2CO[C@H](O2)[C@@H]1N1CCC(Cc2ccccc2)CC1 do in these assays?
Pf Dd2 growth: -36.9%[44.1 µM]
